Assay results published in PubChem BioAssay (NCI).
Compounds without any hit were thinned out: in the full panel of roughly 83,000, 20% have a hit.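 Note: values are percent growth. 100 is the growth of untreated cells, values between 100 and 0 indicate rising inhibition; between -100 and 0 indicates cell death.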 Activity calls are given as the source filed them. Rule for the calls: active = growth percent below 10; inactive = the rest.

Columns and labels:
Test in all cases: NCI-60 one-dose screen, 48 h (100 = growth as untreated, 0 = no growth, -100 = all killed)
Conditions in all cases: 10 µM unless noted
[1] = system: SR leukemia
[2] = system: RPMI-8226 leukemia
[3] = system: OVCAR-8 ovarian
[4] = system: OVCAR-5 ovarian
[5] = system: OVCAR-4 ovarian
[6] = system: SK-OV-3 ovarian
[7] = system: IGROV1 ovarian
[8] = system: OVCAR-3 ovarian
[9] = system: HS 578T breast
[10] = system: NCI/ADR-RES ovarian
[11] = system: T-47D breast
[12] = system: BT-549 breast
[13] = system: MDA-MB-435 melanoma
[14] = system: SW-620 colon
[15] = system: MCF7 breast
[16] = system: HCT-116 colon
[17] = system: HCC-2998 colon
[18] = system: KM12 colon

Measured: growth

Cc1cc(NC(=O)c2cnc(N3CCN(CCOCCOCCOCCOCCC(=O)N[C@H](C(=O)N4C[C@H](O)C[C@H]4C(=O)N[C@@H](C)c4ccc(-c5scnc5C)cc4)C(C)(C)C)CC3)cn2)c2ncccc2c1
inactive: [3] 20.7% | [4] 80.4% | [5] 14.7% | [6] 63.9% | [10] 90.5% | [11] 20.2%
active: [1] 7.46% | [2] -26.5% | [7] -37.8% | [8] -30.8% | [9] 6.9% | [12] -37.3% | [13] -68.3% | [14] -39.9% | [15] 4.01% | [16] -60.3% | [17] -80.6% | [18] -64.6%

N#Cc1c(NC(=O)c2cccc(Br)c2)sc2c1CCCC2
inactive: [1] 31.9% | [2] 77.8% | [3] 81.9% | [4] 90.5% | [5] 75.1% | [6] 85.2% | [7] 67.4% | [8] 95% | [9] 80.7% | [10] 76.8% | [11] 77.9% | [12] 96.7% | [13] 10.8% | [14] 50.5% | [15] 51.8% | [16] 74.9% | [17] 94.7% | [18] 69.5%

COc1cc(OC)c(/C=C/C(=O)c2ccc(Nc3ncnc4ccccc34)cc2)c(OC)c1
active: [1] 1.91% | [3] -44% | [4] 8.12% | [5] 6.46% | [6] -42.4% | [8] -67.8% | [9] -13.2% | [10] -17.2% | [12] -29.3% | [13] -79.1% | [14] -66.8% | [15] 0.53% | [16] -33.7% | [18] 6.21%
inactive: [2] 12.2% | [7] 19.3% | [11] 36.2% | [17] 38.3%

COc1cc2ncnc(Nc3ccc(C(=O)/C=C/c4ccc(C(F)(F)F)cc4F)cc3)c2cc1OC
inactive: [1] 63.4% | [2] 12.8% | [3] 101% | [4] 103% | [5] 105% | [6] 123% | [7] 94.2% | [8] 101% | [9] 66.8% | [10] 102% | [11] 131% | [12] 93.6% | [13] 84.2% | [14] 110% | [15] 64.6% | [17] 109% | [18] 83.4%
active: [16] -62.7%

COc1cccc(C(Cc2ccccc2)Nc2ccccc2)c1OC (stereo not given)
inactive: [1] 102% | [2] 89.7% | [3] 99% | [4] 103% | [5] 98.1% | [6] 91.3% | [7] 86.8% | [8] 98.4% | [9] 106% | [10] 98.2% | [11] 80.6% | [12] 101% | [13] 105% | [14] 95.1% | [15] 102% | [16] 77% | [17] 91.2% | [18] 99.6%

CC1=CC[C@@H]2CC[C@]3(C)[C@H](CC[C@@H]4[C@@]5(C)CCCNC(C)(C)[C@@H]5CC[C@]43C)[C@H]2[C@@H]1C
inactive: [4] 41.1% | [6] 103% | [7] 40.5% | [9] 92.9% | [11] 65% | [12] 97.1%
active: [1] 5.05% | [2] -32.8% | [3] -87.3% | [5] -41% | [8] -28.9% | [10] -45.1% | [13] -17.3% | [14] -66.3% | [15] -28.2% | [16] -32.1% | [17] -51.5% | [18] -53%

COc1ccc(C2CC(c3cccc(Nc4ccncc4)c3)=NN2c2ccccc2)cc1 (stereo not given)
active: [1] 2.73% | [2] -6.86% | [12] -16.1% | [13] -57% | [14] -72.2% | [15] 8.74% | [16] 1.38% | [17] -52.5% | [18] -18.1%
inactive: [3] 20.5% | [4] 79.7% | [5] 51.8% | [6] 67.7% | [7] 43.7% | [8] 61.3% | [9] 68.5% | [10] 69.9% | [11] 68.9%

CN(Cc1ccccc1)c1nc(Cl)c(C2CC(c3ccc(Cl)cc3)=Cc3[nH][nH]c(=O)c32)s1 (stereo not given)
inactive: [1] 94.2% | [2] 92.5% | [3] 94.5% | [4] 97.5% | [5] 116% | [6] 101% | [7] 88.1% | [8] 95% | [9] 96.4% | [10] 89.6% | [11] 89.7% | [12] 67.7% | [13] 85% | [14] 99.8% | [15] 47.6% | [16] 94.2% | [17] 104% | [18] 103%

c1ccc(C2CC(c3cccc(Nc4ccncc4)c3)=NN2c2ccccc2)cc1 (stereo not given)
active: [1] 5.55% | [14] -44.4% | [16] -67.1% | [17] 3.07%
inactive: [2] 16.2% | [3] 68.5% | [4] 81.6% | [5] 67.5% | [6] 84.1% | [7] 62.6% | [8] 78.3% | [9] 82.5% | [10] 74.2% | [11] 92.1% | [12] 92.7% | [13] 15.3% | [15] 14.4% | [18] 44.7%

CN1CCN(c2c(F)cc(NC3=C(Cl)C(=O)c4ncccc4C3=O)cc2F)CC1
active: [1] 4.88% | [5] -87.8% | [8] -28% | [14] -68.4% | [15] -58.3% | [16] -11.3%
inactive: [2] 67.1% | [3] 78.1% | [4] 105% | [6] 101% | [7] 57.4% | [9] 97.2% | [10] 89.7% | [11] 16.1% | [12] 106% | [13] 21% | [17] 108% | [18] 105%

COc1ccc(C(=O)c2cc3c(N)c(C(=O)Nc4cccc(OC)c4)sc3nc2C)cc1
inactive: [2] 15.2% | [3] 15% | [4] 46.8% | [5] 49.5% | [6] 36.5% | [7] 37.6% | [9] 24.6% | [11] 62.6% | [12] 45.6% | [14] 30.1% | [15] 23.4% | [16] 11.1% | [17] 19.5% | [18] 20.9%
active: [1] -2.44% | [8] 1.93% | [10] 4.09% | [13] -14.3%

C=CCn1c(SCC(=O)Nc2ccc(C(=O)/C=C/c3cc(OC)c(OC)c(OC)c3)cc2)nnc1-c1cc(OC)c(OC)c(OC)c1
active: [1] -5.4% | [2] -32.3% | [8] -21% | [13] 3.79% | [14] -9.49% | [15] 7.87% | [16] -70.9% | [18] 1.11%
inactive: [3] 28.4% | [4] 95% | [5] 55.2% | [6] 76.5% | [7] 22.2% | [9] 69% | [10] 73% | [11] 60.7% | [12] 52.3% | [17] 20.2%

Clc1ccc(N2N=C(c3cccc(Nc4ccncc4)c3)CC2c2ccccc2)cc1 (stereo not given)
active: [16] -78.7%
inactive: [1] 51.7% | [2] 92.7% | [3] 94.5% | [4] 90% | [5] 88.9% | [6] 87.6% | [7] 92.9% | [8] 97.1% | [9] 72.7% | [10] 101% | [11] 96.9% | [12] 92.9% | [13] 67.5% | [14] 86.2% | [15] 76.2% | [17] 97% | [18] 90.4%

Cc1ccccc1-c1cc(Cc2ccc(F)cc2)c(=O)[nH]n1
active: [1] -21.2%
inactive: [2] 50.9% | [3] 90.4% | [4] 106% | [5] 103% | [6] 98.2% | [7] 97.4% | [8] 104% | [9] 99.9% | [10] 102% | [11] 99% | [12] 106% | [13] 119% | [14] 102% | [15] 97.9% | [16] 78.4% | [17] 119% | [18] 123%

COc1ccc(/C=C2\COc3ccc(-c4ccccc4)cc3C2=O)cc1O
active: [1] -10.8% | [2] -21.6% | [7] 7.03% | [8] 2.7% | [9] -1.69% | [11] 6.79% | [12] 2.18% | [13] 5.12% | [14] 6.95% | [15] 0.878% | [16] -5.06% | [18] 2.07%
inactive: [3] 13.1% | [4] 53.7% | [5] 80.5% | [6] 57.6% | [10] 22.6% | [17] 43.1%
